Assay results as given in PubChem BioAssay AID1159580 (chemical genetic matrix, 2015).
Several values for one entry are separate records, joined by “and”; a condition that tells them apart may be missing. Equal values may be shown once. In all, about 5,500 compounds went through this assay and about 2,000 (36%) were called active. Another 18% or so got no clear call; they are omitted. The list shows a part of the results. Values without a mark were called inactive. No stated cut-off is given here; in the data, active means normalized growth mostly below about 0.91 (no sharp cut-off); inconclusive means no clear call, values can overlap the other calls; inactive means mostly above about 0.92.

Assay: chemical genetic growth profiling, strain panel (AID 1159580);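 further: tested at 20 µM; growth read once vehicle control cultures reached saturation at 30 °C; 1 = growth at the plate median or of vehicle wells; lower values mean less growth of the strain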
Conditions: growth OD

COC(=O)c1c(C)cc(OC(=O)c2c(C)cc(O)c(C=O)c2O)c(C)c1O
normalized growth (S. cerevisiae deletion strains, locus YAL013W, strain DEP1, hits give low values): 0.93
normalized growth (S. cerevisiae deletion strains, locus YBR021W, strain FUR4, hits give low values): 1.05
normalized growth (S. cerevisiae deletion strains, locus YBR229C, strain ROT2, hits give low values): 1
normalized growth (S. cerevisiae deletion strains, locus YCL029C, strain bik1, hits give low values): 0.994
normalized growth (S. cerevisiae deletion strains, locus YDL035C, strain GPR1, hits give low values): 0.994
normalized growth (S. cerevisiae deletion strains, locus YDL074C, strain BRE1, hits give low values): 1.03
normalized growth (S. cerevisiae deletion strains, locus YDL101C, strain DUN1, hits give low values): 1.01
normalized growth (S. cerevisiae deletion strains, locus YDL185W, strain tfp1, hits give low values): 0.991
normalized growth (S. cerevisiae deletion strains, locus YDL192W, strain arf1, hits give low values): 0.934
normalized growth (S. cerevisiae deletion strains, locus YDR101C, strain arx1, hits give low values): 0.994
normalized growth (S. cerevisiae deletion strains, locus YDR162C, strain NBP2, hits give low values): 0.899
normalized growth (S. cerevisiae deletion strains, locus YDR318W, strain mcm21, hits give low values): 0.934
normalized growth (S. cerevisiae deletion strains, locus YDR388W, hits give low values): 0.988
normalized growth (S. cerevisiae deletion strains, locus YDR502C, strain sam2, hits give low values): 0.984
normalized growth (S. cerevisiae deletion strains, locus YEL061C, strain CIN8, hits give low values): 0.971
normalized growth (S. cerevisiae deletion strains, locus YER110C, hits give low values): 1.03
normalized growth (S. cerevisiae deletion strains, locus YER155C, strain BEM2, hits give low values): 1.03
normalized growth (S. cerevisiae deletion strains, locus YER167W, strain BCK2, hits give low values): 0.999
normalized growth (S. cerevisiae deletion strains, locus YGL078C, strain dbp3, hits give low values): 1.01
normalized growth (S. cerevisiae deletion strains, locus YGL086W, strain mad1, hits give low values): 0.942
normalized growth (S. cerevisiae deletion strains, locus YGL248W, strain PDE1, hits give low values): 0.98
normalized growth (S. cerevisiae deletion strains, locus YGR078C, strain PAC10, hits give low values): 0.971
normalized growth (S. cerevisiae deletion strains, locus YGR135W, strain pre9, hits give low values): 0.893 (active)
normalized growth (S. cerevisiae deletion strains, locus YGR229C, strain SMI1, hits give low values): 0.919
normalized growth (S. cerevisiae deletion strains, locus YGR252W, strain gcn5, hits give low values): 1.01
normalized growth (S. cerevisiae deletion strains, locus YHR030C, strain SLT2, hits give low values): 0.999 and 0.975
normalized growth (S. cerevisiae deletion strains, locus YHR079C, strain IRE1 (second series), hits give low values): 0.999
normalized growth (S. cerevisiae deletion strains, locus YHR079C, strain IRE1, hits give low values): 0.978
normalized growth (S. cerevisiae deletion strains, locus YHR094C, strain hxt1, hits give low values): 1
normalized growth (S. cerevisiae deletion strains, locus YHR129C, strain ARP1, hits give low values): 0.963
normalized growth (S. cerevisiae deletion strains, locus YHR200W, strain rpn10, hits give low values): 0.962
normalized growth (S. cerevisiae deletion strains, locus YIL066C, strain RNR3, hits give low values): 0.985
normalized growth (S. cerevisiae deletion strains, locus YIL073C, strain SPO22, hits give low values): 1.02
normalized growth (S. cerevisiae deletion strains, locus YIL125W, strain kgd1, hits give low values): 0.991
normalized growth (S. cerevisiae deletion strains, locus YIR030C, strain dcg1, hits give low values): 1.03
normalized growth (S. cerevisiae deletion strains, locus YJL095W, strain BCK1, hits give low values): 0.975 and 0.987
normalized growth (S. cerevisiae deletion strains, locus YJL134W, strain LCB3, hits give low values): 1.01
normalized growth (S. cerevisiae deletion strains, locus YJL168C, strain set2, hits give low values): 1.01
normalized growth (S. cerevisiae deletion strains, locus YJL187C, strain SWE1 (second series), hits give low values): 0.972
normalized growth (S. cerevisiae deletion strains, locus YJR043C, strain POL32, hits give low values): 0.971
normalized growth (S. cerevisiae deletion strains, locus YJR066W, strain TOR1, hits give low values): 0.919
normalized growth (S. cerevisiae deletion strains, locus YKL068W, hits give low values): 1.03
normalized growth (S. cerevisiae deletion strains, locus YKL085W, strain MDH1 (second series), hits give low values): 0.987
normalized growth (S. cerevisiae deletion strains, locus YKL085W, strain MDH1, hits give low values): 0.987
normalized growth (S. cerevisiae deletion strains, locus YKR001C, strain vps1, hits give low values): 0.891 (active)
normalized growth (S. cerevisiae deletion strains, locus YLR039C, strain RIC1, hits give low values): 0.947
normalized growth (S. cerevisiae deletion strains, locus YLR058C, strain SHM2, hits give low values): 0.957
normalized growth (S. cerevisiae deletion strains, locus YLR102C, strain apc9, hits give low values): 1.02
normalized growth (S. cerevisiae deletion strains, locus YLR113W, strain HOG1, hits give low values): 0.995
normalized growth (S. cerevisiae deletion strains, locus YLR262C, strain YPT6, hits give low values): 0.933
normalized growth (S. cerevisiae deletion strains, locus YLR268W, strain sec22, hits give low values): 0.916
normalized growth (S. cerevisiae deletion strains, locus YLR330W, strain CHS5, hits give low values): 1.01
normalized growth (S. cerevisiae deletion strains, locus YLR342W, strain FKS1 (second series), hits give low values): 1.07
normalized growth (S. cerevisiae deletion strains, locus YLR371W, strain rom2, hits give low values): 0.99
normalized growth (S. cerevisiae deletion strains, locus YLR418C, strain cdc73, hits give low values): 0.924
normalized growth (S. cerevisiae deletion strains, locus YML016C, strain PPZ1, hits give low values): 1
normalized growth (S. cerevisiae deletion strains, locus YML032C, strain rad52, hits give low values): 0.96
normalized growth (S. cerevisiae deletion strains, locus YML124C, strain tub3, hits give low values): 1
normalized growth (S. cerevisiae deletion strains, locus YMR078C, strain ctf18, hits give low values): 1.02
normalized growth (S. cerevisiae deletion strains, locus YMR223W, strain ubp8, hits give low values): 0.938
normalized growth (S. cerevisiae deletion strains, locus YMR263W, strain SAP30, hits give low values): 0.987
normalized growth (S. cerevisiae deletion strains, locus YMR307W, strain GAS1, hits give low values): 0.789
normalized growth (S. cerevisiae deletion strains, locus YNL067W, strain RPL9B, hits give low values): 0.972
normalized growth (S. cerevisiae deletion strains, locus YNL183C, strain NPR1, hits give low values): 0.917
normalized growth (S. cerevisiae deletion strains, locus YNL233W, strain BNI4, hits give low values): 0.982
normalized growth (S. cerevisiae deletion strains, locus YNL250W, strain rad50, hits give low values): 0.988
normalized growth (S. cerevisiae deletion strains, locus YNL271C, strain bni1, hits give low values): 1.03
normalized growth (S. cerevisiae deletion strains, locus YNL298W, strain CLA4, hits give low values): 1.01
normalized growth (S. cerevisiae deletion strains, locus YNL307C, strain MCK1, hits give low values): 1.01
normalized growth (S. cerevisiae deletion strains, locus YNR052C, strain pop2, hits give low values): 1
normalized growth (S. cerevisiae deletion strains, locus YOL006C, strain TOP1, hits give low values): 1.06
normalized growth (S. cerevisiae deletion strains, locus YOL012C, strain htz1): 0.816
normalized growth (S. cerevisiae deletion strains, locus YOL147C, strain pex11, hits give low values): 1.04
normalized growth (S. cerevisiae deletion strains, locus YOR061W, strain CKA2, hits give low values): 1
normalized growth (S. cerevisiae deletion strains, locus YOR069W, strain VPS5, hits give low values): 1
normalized growth (S. cerevisiae deletion strains, locus YOR136W, strain idh2, hits give low values): 1.02
normalized growth (S. cerevisiae deletion strains, locus YOR144C, strain elg1, hits give low values): 1.01
normalized growth (S. cerevisiae deletion strains, locus YOR184W, strain ser1, hits give low values): 0.931
normalized growth (S. cerevisiae deletion strains, locus YOR231W, strain MKK1, hits give low values): 0.981
normalized growth (S. cerevisiae deletion strains, locus YOR316C, strain cot1, hits give low values): 1.03
normalized growth (S. cerevisiae deletion strains, locus YPL256C, strain CLN2, hits give low values): 0.988
normalized growth (S. cerevisiae deletion strains, locus YPR119W, strain clb2, hits give low values): 0.996
normalized growth (S. cerevisiae deletion strains, locus YPR141C, strain kar3, hits give low values): 1
normalized growth (S. cerevisiae deletion strains, locus YPR163C, strain tif3, hits give low values): 1.01
normalized growth (S. cerevisiae deletion strains, locus YPR167C, strain met16, hits give low values): 0.963
normalized growth (S. cerevisiae deletion strains, strain wtn01, hits give low values): 0.948
normalized growth (S. cerevisiae strains, strain wild type, hits give low values): 0.926
